CYP2C9 inh: inhibitors of human CYP2C9; P11712; CYP2C9 Supersomes, luciferin-H conversion, luminescence; inhibition, % at 5 µM; hit rate 20% among 96,000; AID 777;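 active = blocking of liver enzyme CYP2C9 beyond about 50% at 5 µM, limit read from the data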
Target sequence (P11712 whole entry, looked up): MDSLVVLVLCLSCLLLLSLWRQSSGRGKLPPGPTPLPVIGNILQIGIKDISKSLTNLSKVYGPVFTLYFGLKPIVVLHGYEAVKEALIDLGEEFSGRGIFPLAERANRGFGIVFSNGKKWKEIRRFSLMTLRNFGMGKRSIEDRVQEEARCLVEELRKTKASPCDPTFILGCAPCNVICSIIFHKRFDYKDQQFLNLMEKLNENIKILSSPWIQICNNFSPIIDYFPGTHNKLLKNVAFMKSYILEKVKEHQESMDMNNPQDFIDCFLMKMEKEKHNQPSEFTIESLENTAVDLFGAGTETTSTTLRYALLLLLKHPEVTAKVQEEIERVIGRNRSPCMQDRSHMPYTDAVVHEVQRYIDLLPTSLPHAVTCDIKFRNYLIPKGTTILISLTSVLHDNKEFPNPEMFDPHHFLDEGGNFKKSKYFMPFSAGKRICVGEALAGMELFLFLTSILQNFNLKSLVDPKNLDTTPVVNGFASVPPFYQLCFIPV
Cav32 inh: inhibitors of human Cav3.2 T-type calcium channel; Cav3.2-expressing cells, Fluo-4 calcium fluorescence FDSS; stronger effect = lower value; B-score at 10 µM; hit rate 4% among 100,000; AID 449739;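 active = single-dose well whose peak fluorescence ratio is a statistical outlier from its plate by either plate-standardised score or position-corrected B-score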
CYP2C9 activ: increases human cytochrome P450 2C9 activity; P11712; recombinant CYP2C9, luciferin-H conversion, luminescence; stronger effect = higher value; factor 1 = untreated enzyme, 0 = blocked; activation factor at 5 µM; hit rate 1.4% among 96,000; AID 1024;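 active = activation factor of 2 or more for CYP2C9 at a 5 µM dose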
CYP2C19 activ: activators of human cytochrome P450 2C19 | recombinant CYP2C19, luciferin-H EGE luminescence; stronger effect = higher value; 0 = fully inhibited enzyme, 1 = untreated enzyme | P33261 | activation factor at 5 µM | 96,000 tested, under 10 active;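 active = activation factor of at least 2 at 5 µM in the primary screen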
CYP2C19 inh: inhibitors of human CYP2C19; P33261; CYP2C19 Supersomes, luciferin-H EGE luminescence, 30 min; inhibition, % at 5 µM; hit rate 21% among 96,000; AID 778;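 active = CYP2C19 inhibition above a set limit at 5 µM in the primary screen, cut at about 50% in these data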
Each line names hits and unclear results; the compound was inactive in the other large screens. The list is not random: actives were taken first. Their share in the collection is about 27%.

O=C(Cn1c(=O)sc2ccccc21)NCc1ccco1	CYP2C9 activ 4.4, CYP2C19 inh 72
Cc1ccc(C2CC(=O)NC(SCc3ccccc3)=C2C#N)o1 (stereo not given)	CYP2C9 inh 53
c1ccc(-c2csc(-n3cnnn3)n2)cc1	CYP2C19 inh 62
COc1ccc2c(C)cc(N3CCOCC3)nc2c1	none
C=CCc1ccc(OCCCCCN2CCOCC2)c(OC)c1	CYP2C19 inh 64.2 (no result: Cav32 inh)
CC(C)N1C(=O)C2ON(c3ccccc3)C(c3cccs3)C2C1=O (stereo not given)	none
COc1ccc(-c2nc(C#N)c(NC(C)c3ccccc3)o2)cc1OC (stereo not given)	CYP2C9 inh 53.0 (no result: Cav32 inh)
COn1c2c(c3c4nonc4ccc31)CCCC2	none
CCN(CC)C(=O)CSc1nc2ccccc2c(=O)n1-c1cccc(OC)c1	CYP2C9 inh 71
CCn1c(=O)cc(SCC(=O)NCc2ccccn2)c2ccccc21	none (no result: Cav32 inh)
COc1ccc(OC)c(S(=O)(=O)Nc2ccccc2C(=O)O)c1	none
C=CCOc1c(OC)cc(Cl)cc1C1NC(=O)NC(C)=C1C(C)=O (stereo not given)	none
CS(=O)(=O)N1CCN(C(=O)c2ccccc2)C1	none
Cc1c(C(=O)N2CCC(C)CC2)sc2ncnc(N3CCN(c4ccccc4)CC3)c12	CYP2C9 inh 95, CYP2C19 inh 66 (no result: Cav32 inh)
Cc1c(C(=O)NCC2COc3ccccc3O2)oc2ccc(S(=O)(=O)N3CC(C)CC(C)C3)cc12 (stereo not given)	Cav32 inh -3.9
C/C(CC(C)(C)C1CCCCC1)=N\NC(N)=S	Cav32 inh -4.6, CYP2C19 inh 93
CCCC(=O)NC(=S)Nc1ccccc1C(=O)OC	CYP2C19 inh 59.2
CCOC(=O)Cc1csc(NC(=O)c2ccc(Br)s2)n1	CYP2C9 inh 100, CYP2C19 inh 78
CC1(C)CC2CC(C)(CN2C(=O)COC(=O)c2ccc(Cl)c(N)c2)C1 (stereo not given)	Cav32 inh -6.4
CCOC(=O)C1C(=O)NC(SCC(=O)Nc2nccs2)=C(C#N)C1c1ccccc1OCC (stereo not given)	none (no result: CYP2C9 inh, CYP2C9 activ, CYP2C19 activ, CYP2C19 inh)
CC(C)NC(=O)CCS(=O)(=O)c1ccc(Br)s1	none
CCCNC(=O)N[C@@H](CCSC)C(=O)OC	none
CCO[C@@H]1OC(C(=O)O)=C[C@H](c2ccc(C(F)(F)F)cc2)[C@H]1CCCO	none (no result: CYP2C9 inh, CYP2C9 activ, CYP2C19 activ, CYP2C19 inh)
CCOC(=O)c1c(C)[nH]c2cc(Br)c(O)cc12	CYP2C9 inh 68, CYP2C19 inh 68
Brc1ccc(-c2nc3ncccn3c2Nc2ccc3c(c2)OCCO3)o1	CYP2C9 inh 57.5
O=c1ccc(NS(=O)(=O)c2ccccc2)cn1Cc1ccc(Cl)c(Cl)c1	CYP2C9 inh 79, CYP2C19 inh 98
Cc1nc2ccccc2n1C1CC(=O)N(Cc2ccccc2)C1=O (stereo not given)	none
Cc1cc(C)c2c(N)c(-c3nc4ccccc4[nH]3)sc2n1	CYP2C9 inh 57, CYP2C19 inh 52
Cc1ccc(Nc2nc(C(=O)N3CCC(C(=O)N4CCN(C)CC4)CC3)cs2)cc1	CYP2C19 inh 77
Cc1onc(-c2c(F)cccc2Cl)c1C(=O)NCc1ccco1	none
COc1ccc(N(CC(=O)NC2CCCCCC2)S(=O)(=O)c2c(C)nn(C)c2C)cc1	CYP2C9 inh 50.2
COc1ccc(OC)c(NC(=O)CNC(=O)c2cccs2)c1	CYP2C19 inh 54
O=C(CN(CCc1ccccc1)C(=O)Cn1nnc(-c2cccs2)n1)NCc1ccco1	CYP2C9 inh 81, CYP2C19 inh 56
CC(O)[C@H]1CNC(=O)C(=O)N1CCCCC1CCCCC1 (stereo not given in full)	none (no result: CYP2C9 inh, CYP2C9 activ, CYP2C19 activ, CYP2C19 inh)
O=C(O)c1ccc2c(c1)C(=O)N(c1cc(C(=O)O)ccc1Br)C2=O	none
NC(=O)C1CCN(C(=O)c2ccc(NC3=NC4CS(=O)(=O)CC4S3)cc2)CC1 (stereo not given)	none
CN(Cc1ccccc1)c1oc(-c2ccco2)nc1C#N	CYP2C9 inh 62.0, Cav32 inh -4.19, CYP2C19 inh 58.8
CCOc1ccc(OC(=O)NC(c2ccccc2)C(Cl)(Cl)Cl)cc1 (stereo not given)	Cav32 inh -3.5 (no result: CYP2C9 inh, CYP2C9 activ, CYP2C19 activ, CYP2C19 inh)
CCCCC(=O)Nc1ncc(Br)s1	CYP2C19 inh 76
O=C(NC1CCCCC1)C1CCN(S(=O)(=O)c2cccs2)CC1	none
COc1ccccc1C1CC(c2c(-c3ccccc3)c3cc(Cl)ccc3[nH]c2=O)=NN1S(C)(=O)=O (stereo not given)	CYP2C9 inh 60
COc1cccc(NC(=S)N(CCc2nc3cc(C)c(C)cc3[nH]2)Cc2cccnc2)c1	none
COc1ccc(C2=NN3C(C2)c2ccccc2OC32C(=O)N(C)c3ccccc32)cc1 (stereo not given)	none (no result: Cav32 inh)
CN1C(=O)/C(=C/c2cc(N=Nc3ccccc3)ccc2O)SC1=S	none
c1ccc2c(c1)[nH]c1c(N3CCCC3)ncnc12	none (no result: Cav32 inh)
CCOC(=O)c1cnc(SCC(=O)c2ccccc2)nc1N	CYP2C19 inh 78
C/C(CC(=O)Nc1cc(C)ccn1)=N\NC(=O)COc1cccc(C)c1	none
CC(CN1CCN(c2ccccc2)CC1)c1ccccc1 (stereo not given)	none
COc1ccc(OC)c(NC(=O)CSc2nnc(N)s2)c1	CYP2C19 inh 50.3
c1cc(CNc2ccc3c(c2)OCCO3)ccn1	CYP2C9 inh 62, CYP2C19 inh 73
CC(=O)c1cc2c(cc1NC(=O)CCCC(=O)O)OCO2	none
COc1cc(CC(=O)OCC(=O)c2ccc3c(c2)OCCO3)cc(OC)c1OC	none
Cn1c(=O)c2ccccc2n(Cc2ccccc2F)c1=O	CYP2C19 inh 52
CCc1ccc(C2CC(c3ccc(Cl)cc3)n3nc(N)nc3N2)cc1 (stereo not given)	none (no result: CYP2C9 inh, CYP2C9 activ, CYP2C19 activ, CYP2C19 inh)
O=C(O)CCC(=O)Nc1ccc(C(=O)N2CCCCC2)cc1	none (no result: Cav32 inh)
O=C(c1ccco1)N1CCN(C(=O)C2CCN(S(=O)(=O)Cc3ccccc3)CC2)CC1	none
COC(=O)c1ccccc1NC(=O)CSc1nc(NC(=O)c2ccccc2)c2c(C)c(C)oc2n1	CYP2C9 inh 87.1, Cav32 inh -4.94, CYP2C19 inh 69.1
CN(C)S(=O)(=O)c1ccc(S(=O)(=O)NC2CCOC(C)(C)C2)cc1 (stereo not given)	none (no result: CYP2C9 inh, CYP2C9 activ, CYP2C19 activ, CYP2C19 inh)
O=C(CN1C2CCCC1CC(NC(=O)c1ccco1)C2)Nc1ccccc1 (stereo not given)	CYP2C9 inh 95, CYP2C19 inh 87
O=C(NCCc1ccccn1)C1CC(=O)N(Cc2ccccc2Cl)C1 (stereo not given)	CYP2C19 inh 68.1
CCCCN(Cc1ccccc1)C(=O)c1cnc2n(c1=O)CCS2	none
Oc1c(C(c2ccc(F)cc2)N2CCc3ccccc3C2)sc2ncnn12 (stereo not given)	none (no result: CYP2C9 inh, CYP2C9 activ, CYP2C19 activ, CYP2C19 inh)
O=C(CCC(=O)N(CC(=O)NC1CCCCC1)c1ccc2c(c1)OCO2)Nc1ccccn1	Cav32 inh -5.7

Source: PubChem BioAssay (several laboratories)
